Screening results from PubChem BioAssay.
Most compounds without a hit are left out; they make up all but 1.1% or so of the library.
Anesthetic bind = binds horse apoferritin like a general anesthetic. P02791. 350,000 compounds, 0.074% hits. Potency, µM (top dose mostly 77.5 µM), most hits filed as inhibitors. apoferritin/1-aminoanthracene competitive binding, fluorescence. AID 485281; note: nearly all actives have a fitted effect of over 20% in size
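Concentration-response curves derived by four-parameter Hill fitting of normalized fluorescence, where compounds displaced 1-AMA from 10 uM horse apoferritin following a brief 10 min room-temperature incubation; propofol titration acted as positive control.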
ALOX12 inh = ALOX12 (human) lipoxygenase inhibition | Potency, µM (highest dose often 108 µM), most hits filed as inhibitors | AID 1671190 | purified 12hLO, xylenol orange hydroperoxide absorbance | 580,000 compounds, 1.1% hits
Target sequence (P18054 whole entry, looked up): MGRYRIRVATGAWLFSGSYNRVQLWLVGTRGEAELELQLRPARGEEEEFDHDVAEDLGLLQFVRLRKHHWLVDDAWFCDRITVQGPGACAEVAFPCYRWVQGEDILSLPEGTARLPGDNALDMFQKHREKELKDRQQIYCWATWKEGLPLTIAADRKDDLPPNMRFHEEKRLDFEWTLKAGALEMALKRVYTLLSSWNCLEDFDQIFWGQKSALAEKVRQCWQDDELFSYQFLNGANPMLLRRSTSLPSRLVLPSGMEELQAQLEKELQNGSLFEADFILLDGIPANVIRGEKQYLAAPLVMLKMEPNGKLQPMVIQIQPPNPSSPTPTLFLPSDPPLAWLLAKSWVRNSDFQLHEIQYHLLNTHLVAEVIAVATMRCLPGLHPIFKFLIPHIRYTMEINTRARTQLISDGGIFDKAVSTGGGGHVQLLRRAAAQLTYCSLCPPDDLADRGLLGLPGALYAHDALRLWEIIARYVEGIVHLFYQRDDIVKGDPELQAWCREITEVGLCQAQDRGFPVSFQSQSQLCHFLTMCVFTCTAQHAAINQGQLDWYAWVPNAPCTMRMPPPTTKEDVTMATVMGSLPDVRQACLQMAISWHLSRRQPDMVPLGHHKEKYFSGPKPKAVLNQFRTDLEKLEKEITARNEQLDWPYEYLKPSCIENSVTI
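Purified human 12hLO at 150 nM in 25 mM Hepes, 0.01% Triton X-100, pH 7.0, preincubated 15 min at room temperature with compound. Reaction started with 40 uM arachidonic acid, 30 min at room temperature. Hydroperoxide measured by Fe-xylenol orange, 573/405 nm absorbance ratio.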
BCR signal inh = blocks chronic active B-cell receptor signaling; ABC-DLBCL IkBa-CBG/CBR reporter, luminescence ratio, 4 h; Potency, µM (titrated, usually from 46.1 µM), usual class: inhibitors; 340,000 compounds, 0.05% hits; AID 493014; active = well fitted inhibition curve with a large enough effect in the signal ratio, with a control signal flat, not every such curve was filed as active; inconclusive = small, poorly fitted or top-dose-only effect, or effect the other way, or a change in a side signal; the % refers to the signal ratio
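Compounds up to 46 uM were incubated four hours with TMD8 cells whose green CBG68 luciferase is fused to IkappaBalpha; red CBR luminescence normalised the signal, and concentration-effect curves were fitted to fusion, red and ratio data.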
Glioma ERSR ind = ER stress response induction in glioma; 420,000 compounds, 0.02% hits; Potency, µM, hits mostly activators; AID 602332; U87-MG GRP78 promoter luciferase reporter, 16 h; note: series mostly up to about 76 µM; nearly all actives have a fitted effect of over 35% in size
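Stably transfected U87-MG glioma cells carrying a GRP78-based luciferase sensor; 16 h compound incubation. Luminescence end-point read 10 min after Bright-Glo addition at room temperature.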
Hits are given with their value. Unless noted, calls come from the whole dose curve; as a rule, active = well fitted curve in the direction sought with a large enough effect; inconclusive = small, poorly fitted or top-dose-only effect, or another doubt; inactive = no such curve, though single readings can be large; an effect the other way counts as inactive or inconclusive.

How did N#Cc1c(-c2ccc(Cl)cc2Cl)csc1N do in these assays?
ALOX12 inh: 20µM

What do the screens show for `Cc1noc(C)c1-c1nc(NCc2cccs2)c2ccccc2n1`?
ALOX12 inh: 28µM; Glioma ERSR ind: inactive

Results for CC(=O)C1=C(C)N(Cc2ccccc2)C(=O)N[C@@H]1c1cccc(C(F)(F)F)c1 ?
Anesthetic bind: inconclusive; ALOX12 inh: inactive; BCR signal inh: inactive; Glioma ERSR ind: inactive

Results for CCOCC(=O)OCC(=O)NC12CC3CC(CC(C3)C1)C2 ?
Anesthetic bind: inconclusive; ALOX12 inh: inactive; BCR signal inh: inactive; Glioma ERSR ind: inactive

What do the screens show for `Cc1ccc(C(=O)Nc2cccc(-c3nc4ccccc4o3)c2)c(Cl)c1`?
Anesthetic bind: inactive; ALOX12 inh: inactive; Glioma ERSR ind: inactive

What do the screens show for `CCCCCC(C)NCc1sccc1C` (configuration not stated)?
ALOX12 inh: 0.45µM

Results for CNC(=O)CCn1ncc2cc(OCc3ccccc3-c3ccc(F)cc3C)ccc21 ?
ALOX12 inh: 63.1µM

What do the screens show for `COc1ccc(-c2cn(C)c(=O)n3cc(CN(C)C)nc23)c(C(F)(F)F)c1`?
ALOX12 inh: inactive

Results for COc1ccc(-c2noc([C@@H]3Cc4nc[nH]c4CN3C(=O)NC3CCCCC3)n2)cc1 ?
ALOX12 inh: 3.5µM

Results for O=C(O)c1ccc(N=NNc2cccc([N+](=O)[O-])c2)cc1 ?
Anesthetic bind: inactive; ALOX12 inh: inactive; BCR signal inh: inconclusive; Glioma ERSR ind: inactive

What do the screens show for `O=C(NC1CCCCC1)N1Cc2[nH]cnc2C[C@H]1c1nc(-c2ccc3ccccc3c2)no1`?
ALOX12 inh: 10µM

How did O=C(Nc1ccc(Cl)cc1)C1CCN(c2ncnc3nc[nH]c23)CC1 do in these assays?
ALOX12 inh: inactive

How did N#Cc1ccccc1OCc1ccc(-c2ccccc2C#N)cc1 do in these assays?
ALOX12 inh: inactive

Results for O=C(Nc1cn[nH]c1)C1CCN(c2ccc(C(F)(F)F)cn2)CC1 ?
ALOX12 inh: inactive

Results for O=C(c1nn(Cc2ccccc2)c(=O)c2ccccc12)N1CCCC1c1ccc2c(c1)OCCCO2 (configuration not stated) ?
ALOX12 inh: inactive

How did O=C(NC(=S)Nc1nc(-c2ccccc2)cs1)c1cccnc1 do in these assays?
Anesthetic bind: inactive; ALOX12 inh: 35µM; BCR signal inh: inactive; Glioma ERSR ind: inactive

What do the screens show for `Cc1noc(C)c1-c1cc2c(cc(C)n2CCN(C)C)c(-c2ccccc2O)n1`?
ALOX12 inh: 79.4µM

Results for Cc1cccc(C(=O)NNC(=S)NC(=O)c2ccccc2)c1 ?
ALOX12 inh: inactive; Glioma ERSR ind: inconclusive

How did N#Cc1ccccc1Oc1ccc(OCc2ccccc2)cc1 do in these assays?
ALOX12 inh: inactive

How did Cc1cc(C)cc(NC(=S)N(Cc2ccc(Br)cc2)Cc2ccc(C(=O)O)cc2)c1 do in these assays?
Anesthetic bind: inactive; ALOX12 inh: 28.2µM; BCR signal inh: inconclusive; Glioma ERSR ind: inactive

What do the screens show for `Cc1ccc(-c2nc3ccc([N+](=O)[O-])cc3[nH]2)cc1`?
Anesthetic bind: inactive; ALOX12 inh: inconclusive; BCR signal inh: inconclusive; Glioma ERSR ind: inactive

How did CCOC(=O)c1ccc(Cl)c(NC(=O)c2ccc(-c3ccccc3)cc2)c1 do in these assays?
Anesthetic bind: inactive; ALOX12 inh: inactive; BCR signal inh: inactive; Glioma ERSR ind: inactive

Results for O=C(O)c1ccc(Nc2ncc3c(n2)-c2ccc(Cl)cc2C(c2c(F)cccc2F)=NC3)cc1 ?
ALOX12 inh: 15.3µM

How did CCCCCCCCC/C=N/NC(=S)NC1CCCCC1 do in these assays?
ALOX12 inh: 28µM

Results for O=c1[nH]c2ccc(Br)cc2c(-c2ccccc2)c1CN1CCCCC1 ?
ALOX12 inh: 22µM

Results for COc1ccc2cnn(CC(=O)N(Cc3ccccc3)Cc3ccccc3)c(=O)c2c1OC ?
ALOX12 inh: inactive

How did COc1ccc(CN(C)Cc2c(O)ccc3cc(Br)ccc23)cc1OC do in these assays?
Anesthetic bind: inactive; ALOX12 inh: 28µM; BCR signal inh: inconclusive; Glioma ERSR ind: inactive

What do the screens show for `CCCc1c(-c2ccc(Cl)cc2)ncn1Cc1cccc(-c2ccccc2)c1`?
ALOX12 inh: 5µM

How did CCC(CC)NC(=O)CN1CCN(c2ccc(C(F)(F)F)cn2)CC1 do in these assays?
ALOX12 inh: inactive

Results for COc1ccc(CCN(C)Cc2c(O)ccc3cc(Br)ccc23)cc1OC ?
Anesthetic bind: inactive; ALOX12 inh: 18µM; BCR signal inh: inconclusive; Glioma ERSR ind: inactive

Results for O=C(NC1=NCCS1)c1cc2ccccc2s1 ?
ALOX12 inh: inactive

Results for CCN1C(=O)N[C@@H](c2cccc(F)c2)C(C(C)=O)=C1C ?
ALOX12 inh: inactive; Glioma ERSR ind: inactive

What do the screens show for `CC(C)COc1ccc(C(=O)N2CCCCC2CCN2CCCCCC2)cc1` (configuration not stated)?
ALOX12 inh: 7.1µM

What do the screens show for `O=C(Nc1cccnc1)c1coc(=O)c2ccccc12`?
Anesthetic bind: inactive; ALOX12 inh: inactive; BCR signal inh: 18µM; Glioma ERSR ind: inactive

How did O=C(/C=C/c1cccs1)OCC(=O)c1ccc2c(c1)-c1ccccc1C2 do in these assays?
ALOX12 inh: inactive

Results for CN(CC(=O)Nc1ccc(F)cc1)C(=O)c1cc(-c2ccco2)nc2ccccc12 ?
ALOX12 inh: 14.1µM; BCR signal inh: inactive; Glioma ERSR ind: inactive

What do the screens show for `CC1(COS(N)(=O)=O)CCCCC1`?
Anesthetic bind: 5.6µM; BCR signal inh: inactive; Glioma ERSR ind: inactive

Results for CCOc1c(Br)cc(C(=O)OCc2ccc(C#N)cc2)cc1OC ?
ALOX12 inh: inactive

Results for O=C1ON=C(c2cccc([N+](=O)[O-])c2)/C1=C/c1ccc(O)cc1 ?
Anesthetic bind: inactive; ALOX12 inh: 7.94µM; BCR signal inh: inactive; Glioma ERSR ind: inactive

How did Cc1ccc(OCCCOc2ccccc2/C=N/NC(=O)c2cccc(Cl)c2)c(C)c1 do in these assays?
ALOX12 inh: inactive

How did O=C(Cn1ncc2ccccc2c1=O)NC1CCCCC1 do in these assays?
ALOX12 inh: inactive

How did C(=C\c1sc(Nc2ccccc2)n[n+]1-c1ccccc1)/c1ccccc1 do in these assays?
ALOX12 inh: 50µM; Glioma ERSR ind: inactive

What do the screens show for `Cc1c(Br)c(=O)oc2c(Br)c(O)c(O)cc12`?
Anesthetic bind: inactive; ALOX12 inh: 22µM; BCR signal inh: inconclusive; Glioma ERSR ind: inactive

What do the screens show for `Cc1ccc([N+](=O)[O-])cc1S(=O)(=O)N(C)N=Cc1cnc2ccc(Br)cn12`?
ALOX12 inh: 8.6µM

What do the screens show for `CCCc1ccc(C(C)NC(=O)C2CC2C)cc1` (configuration not stated)?
ALOX12 inh: inactive
